Laboratory results as given in PubChem BioAssay.

Experiment: probe aWnt5a binding to arrayed compounds – biochemical, biotinylated probe, 635/667 nm fluorescence, primary screen (AID 1113);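 also: score merges 667 nm fluorescence intensity with signal-to-noise per printed feature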
Details: small-molecule microarray, higher = more signal
Compound `O=C1C2C=CC(C(O)Cc3ccccc3)N(Nc3ccc([N+](=O)[O-])cc3)C2C(=O)N1c1ccccc1` (centres undefined) has a composite z-score of 0.159.
Compound `CC(C)C[C@@H]1NC(=O)[C@H](CC(C)C)NC(=O)[C@@]23C(=O)N[C@@H](Cc4ccccc4)C2[C@H](C)[C@@]2(C)O[C@H]2C3/C=C/CC/C=C/CNC1=O` (some centres undefined) has a composite z-score of -0.101.
Compound `COC(=O)[C@@]1(Cc2ccccc2CN=[N+]=[N-])N=C(c2ccc(OCCCO)cc2)O[C@H]1c1ccccc1N=[N+]=[N-]` has a composite z-score of -0.129.
Work on `CCOC(=O)C[C@H]1[C@H](OC(=O)Cc2ccc3c(c2)OCO3)[C@@H](NC(=O)c2ccc3ccccc3c2)c2cc(OCCCO)ccc2N1C(=O)Cc1ccc(OC)cc1` yielded a composite z-score of -0.159.
In the case of `C[N+](C)(C)CCCCNC(=O)[C@H]1C[C@H]2C(=O)NCC(=O)N2[C@H]1c1cccc(OCCO)c1`, the composite z-score is reported as 0.0618.
Compound `C=C(/C(=C/C[C@@H](OC(=O)c1ccncc1)c1ccc(CO)o1)c1cnc2ccccc2c1)C(C)C` has a composite z-score of -0.124.
With `CCCNC(=O)[C@@]1(Sc2ccc(C)cc2)CC(=O)N(Cc2ccccc2Cl)[C@@H]1c1ccc(CO)cc1` the composite z-score was -0.0478.
Work on `COC(=O)Cn1c(C(=O)N2CCCC2)cc2c1C[C@H]1CN(C(=O)c3ccccc3)[C@@](Cc3ccccc3)(C(=O)OC)[C@@H]21` yielded a composite z-score of -0.006.
For `NC(=O)NCC#Cc1ccc2c(c1)[C@]1(C(=O)N2)[C@H](C(=O)N2CCCCCCC2)[C@H]2C(=O)O[C@H](c3ccccc3)[C@H](c3ccccc3)N2[C@@H]1c1ccccc1OCCO`, the composite z-score was 1.31.
In the case of `Cc1ccc(S[C@]2(C(=O)NCCCN(C)C)CC(=O)N(C3CCCCC3)[C@@H]2c2ccc(CO)cc2I)cc1`, the composite z-score is reported as -0.0455.
In the case of `CCN1C(C)=C(C(=O)OC)[C@@H](c2ccccc2)N2C(=O)[C@@]3(C(=O)OC)O[C@@]12[C@@H]1C(=O)N(C)C(=O)[C@@H]13`, the composite z-score is reported as -0.0882.
`CO[C@H]1COC(=O)[C@H](C)NC(=O)CC=C[C@@H](C)[C@H](NS(=O)(=O)c2ccc(C)cc2)COC(=O)CC=C[C@@H]1C` showed a composite z-score of -0.137.
Compound `Cc1ccc(S(=O)(=O)N[C@H]2COC(=O)CC=C[C@H](C)COC(=O)N[C@@H](C)C(=O)CC=C[C@@H]2C)cc1` has a composite z-score of -0.1.
In the case of `CN1C2C=C(c3ccc(CO)cc3)C(C3C(=O)N(C(N)=O)C(=O)C32)C1c1cccs1` (centres undefined), the composite z-score is reported as -0.156.
In the case of `CCCC=C(CCC)[C@@H](NS(=O)(=O)c1ccc(C(F)(F)F)cc1)c1ccc(-c2ccccc2)cc1`, the composite z-score is reported as 0.145.
For `CO[C@H]1COC(=O)[C@@H](C)NC(=O)CC=C[C@@H](C)[C@H](OC)COC(=O)CC=C[C@@H]1C`, the composite z-score was -0.202.
Compound `C=CCC(OC(C)=O)[C@@H]1[C@@H](N(Cc2cc3ccccc3o2)C(=O)Cc2ccc(F)cc2)c2cc(OCCCO)ccc2N1C(=O)c1ccc(-c2ccccc2)cc1` (some centres undefined) has a composite z-score of -0.154.
`Cc1ccc(N2C(=O)c3ccccc3[C@@H](C(=O)NCc3ccccc3)[C@@H]2c2ccc(CO)cc2)nc1` gave a composite z-score of -0.148.
With `CCCC[C@@H]1C[C@H]1[C@@H](NC(=O)c1ccccc1)c1ccccc1C(F)(F)F` the composite z-score was -0.127.
With `CN1C(=O)C2C=CC(C(O)c3ccc(N(C)C)cc3)N(Nc3ccc([N+](=O)[O-])cc3[N+](=O)[O-])C2C1=O` (centres undefined) the composite z-score was 0.055.
With `O=C1C2C=CC(C(O)C#Cc3ccccc3)N(Nc3ccccc3)C2C(=O)N1c1ccccc1` (centres undefined) the composite z-score was -0.096.
With `Cc1ccc(S[C@]2(C(=O)NCCN3CCOCC3)CC(=O)N(C3Cc4ccccc4C3)[C@@H]2c2ccc(CO)cc2I)cc1` the composite z-score was 0.0718.
`O=C1O[C@@H](c2ccccc2)[C@@H](c2ccccc2)N2[C@@H](c3ccc(O)cc3)[C@]3(C(=O)Nc4ccccc43)[C@@H](C(=O)N3CCN(c4ncccn4)CC3)[C@H]12` gave a composite z-score of -0.105.
Compound `C=CC[C@]1(C(=O)NCC(O)CO)N=C(c2ccc(OCCCO)cc2)O[C@H]1c1ccccc1` (some centres undefined) has a composite z-score of -0.0286.
`CC[C@@H]1C=C(C(=O)O)[C@H](c2ccccc2)N1S(=O)(=O)c1ccc([N+](=O)[O-])cc1` gave a composite z-score of -0.0512.
Work on `CN1CCC(CCCO)=CC1C1CC1` (centres undefined) yielded a composite z-score of -0.172.
`C=CC[C@]1(C(=O)N2CCCCC2)N=C(c2ccc(OCCCO)cc2)O[C@H]1c1ccccc1N=[N+]=[N-]` gave a composite z-score of 0.0327.
With `COc1cccc([C@@H]2[C@@H](C)CC[C@H]3C(=O)N4[C@H](c5cccc(OC)c5)[C@@H](C)CC[C@H]4C(=O)N23)c1` the composite z-score was -0.0853.
`COCCOC(=O)N1C(=O)[C@@]2(c3cc(C#CC4=CCCCC4)ccc31)[C@H](c1ccc(O)cc1)N1[C@H](c3ccccc3)[C@H](c3ccccc3)OC(=O)[C@H]1[C@@H]2C(=O)N1CCCCCCC1` showed a composite z-score of -0.0732.
